# Target: T1, UniProt P0AES0
# T1 sequence (whole entry): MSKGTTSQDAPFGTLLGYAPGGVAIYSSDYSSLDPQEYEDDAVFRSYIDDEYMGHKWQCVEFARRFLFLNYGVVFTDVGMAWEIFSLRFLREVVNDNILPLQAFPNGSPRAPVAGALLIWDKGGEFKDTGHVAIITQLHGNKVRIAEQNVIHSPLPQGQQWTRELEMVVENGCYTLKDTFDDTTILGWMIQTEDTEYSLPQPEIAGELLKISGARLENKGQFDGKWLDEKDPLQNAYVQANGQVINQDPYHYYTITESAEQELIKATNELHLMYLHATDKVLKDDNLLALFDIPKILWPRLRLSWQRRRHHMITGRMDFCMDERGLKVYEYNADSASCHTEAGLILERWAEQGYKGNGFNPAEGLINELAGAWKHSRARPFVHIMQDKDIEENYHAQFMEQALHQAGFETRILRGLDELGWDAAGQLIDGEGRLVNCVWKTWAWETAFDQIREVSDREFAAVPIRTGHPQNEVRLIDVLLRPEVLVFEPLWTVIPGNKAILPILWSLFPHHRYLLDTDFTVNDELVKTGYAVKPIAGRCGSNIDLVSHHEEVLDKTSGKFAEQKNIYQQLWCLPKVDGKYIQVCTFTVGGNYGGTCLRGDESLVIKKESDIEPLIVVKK
# Test: log2 fold change of tryptic peptide abundance, ligand vs vehicle (limited proteolysis) (log2 ratio); higher = more trypsin-susceptible (destabilized)
# Settings: peptide sequence: TGYAVKPIAGR; peptide start residue: 528; ligand concentration: 5 mM; sample: E. coli desalted lysate; replicate design: treated before aliquoting
# Procedure: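 HT-PELSA: desalted E. coli K-12 BW25113 lysate (with 12 mM MgCl2) incubated with 5 mM ATP (pH 7) or water for 30 min at 25 C, then a 4 min trypsin pulse at 22 C. Peptides were quantified by DIA-MS (4 replicates). Value is the peptide log2 fold change (treated/control); negative = stabilized. Scale: negative = ligand-stabilized region.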
# 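Further: lysate desalted by size exclusion to strip endogenous ATP, peptide intensities built from DIA-NN precursor signals, and peptides missing any value discarded before comparison.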
row,Compound,log2 fold change
1,Nc1ncnc2c1ncn2[C@@H]1O[C@H](COP(=O)(O)OP(=O)(O)OP(=O)(O)O)[C@@H](O)[C@H]1O [adenosine 5'-triphosphate],-1.49

# — the supplement of paper PMC12819154, “High-throughput peptide-centric local stability assay extends protein–ligand identification to membrane proteins, tissues and bacteria” (Nature Structural & Molecular Biology, 2025)
